Entries with a potency or affinity are not part of this list. Results filed as inconclusive are left out. Activity calls are given as the source filed them.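 The calls were made as follows, unless noted: active = fitted dose curve reaches 40% lysis signal rise at or below the highest valid concentration tested for that sample; inconclusive = flat fit between 30% and 70%, or poor curve fit; inactive = signal falls, stays flat within 30%, or no crossing.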
Key:
[1] = fungal growth arrest, C. neoformans – Alamar Blue, cherry-picks, dose response (AID 686998;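 active = falling signal with fitted half-maximal potency no higher than twice the top valid tested dose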)
[2] = C. neoformans lysis by adenylate kinase leakage – AK release luminescence, cherry-picks, dose response (AID 687000);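 also: luminescent detection of adenylate kinase leaking from lysed yeast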
[3] = viability loss in HepG2 hepatoma cells – cell-based, cherry-picks, set 2, cytotoxicity control, dose response (AID 687002;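 active = a dose-response fit showing signal loss, with half-maximal concentration no higher than twice the top tested dose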)
[4] = viability loss in HeLa cells – cell-based, ATP luminescence, cherry-pick samples, cytotoxicity control, dose response (AID 687004;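 active = a fitted half-maximal concentration no higher than twice the top valid tested dose, with signal falling as cells die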)

Measured: outcome

O=C(Cc1ccccc1)N[C@H]1C=C[C@@H](CC(=O)N2CCOCC2)O[C@H]1CO
inactive: all assays above

O=C(CSc1ncnc2c1cnn2-c1ccc(F)cc1)NC1CCCC1
inactive: all assays above

O=C(Nc1ccccc1)N1CCCCN2[C@H](C1)[C@H](c1ccc(C#CC3CC3)cc1)[C@@H]2CO
inactive: all assays above

CO[C@H](CN(C)Cc1ccc2c(c1)OCO2)[C@@H](C)CN(C(=O)c1ccccc1)[C@@H](C)CO
inactive: all assays above

Cc1cc(C(=O)Nc2ccc3c(c2)C(=O)N(C)[C@@H]2CC[C@@H](CC(=O)N[C@@H](C)c4ccccc4)O[C@@H]2CO3)no1
inactive: all assays above

CCCNC(=O)N1C[C@H](O)COC[C@H]2O[C@H](CC(=O)N3CCN(C)CC3)CC[C@@H]21
inactive: all assays above

C[C@H]1CN([C@@H](C)CO)C(=O)c2cc(NC(=O)CCN3CCOCC3)ccc2O[C@@H]1CN(C)Cc1ccc(C(=O)O)cc1
inactive: all assays above

CC(=O)N1[C@@H](CO)[C@H](c2ccc(-c3ccccc3)cc2)[C@@H]1CNC(=O)C1CC1
inactive: all assays above

CNC(=O)C[C@H]1CC[C@H]2[C@@H](COc3ccc(NC(=O)Nc4ccccc4)cc3C(=O)N2C)O1
inactive: all assays above

Cc1ccccc1-n1ncc2c(SCC(=O)NC3CCCC3)ncnc21
inactive: all assays above

CC(C)NC(=O)Nc1ccc2c(c1)CC(=O)N([C@H](C)CO)C[C@@H](C)[C@H](CN(C)Cc1ccc3c(c1)OCO3)O2
inactive: all assays above

CCCN(C)C[C@H]1OCCCC[C@@H](C)Oc2ccc(NC(=O)NC(C)C)cc2C(=O)N([C@@H](C)CO)C[C@H]1C
inactive: all assays above

COc1cc(CNC(C)(C)C)ccc1OCC(=O)NC(C)(C)C
inactive: all assays above

CN(C)C(=O)c1ccc(-c2ccc([C@H]3[C@H]4CN(CCC(F)(F)F)CCCCN4[C@H]3CO)cc2)cc1
inactive: all assays above

CCC(=O)N1CCN(c2ccccc2NC(=S)NC(=O)c2cccc([N+](=O)[O-])c2)CC1
inactive: all assays above

C[C@@H]1CN([C@@H](C)CO)C(=O)c2cc(NC(=O)C3CCCCC3)ccc2O[C@@H](C)CCCCO[C@@H]1CN(C)C(=O)NC1CCCCC1
inactive: all assays above

COc1cccc(-c2cn(CC[C@@H]3CC[C@H](NC(C)=O)[C@@H](CO)O3)nn2)c1
inactive: all assays above

CCCNC(=O)Nc1ccc2c(c1)C(=O)N(C)C[C@@H](OC)[C@@H](C)CN(C(=O)CC)[C@H](C)CO2
inactive: all assays above

COc1ccccc1CNC(=O)C[C@@H]1CC[C@@H]2[C@H](COc3ccc(NC(C)=O)cc3C(=O)N2C)O1
inactive: all assays above

CC(C)NC(=O)N1CC[C@@H]2[C@@H](CO)N(C)c3ccc(-c4cccc(F)c4)cc3[C@@H]21
inactive: all assays above

C[C@H]1CN([C@@H](C)CO)C(=O)c2cc(NC(=O)Nc3ccc4c(c3)OCO4)ccc2O[C@@H]1CN(C)CC1CCCCC1
inactive: all assays above

COc1ccc(-n2cc(CNCCc3nc(C)cc(C)n3)c(-c3ccccc3Cl)n2)cc1
inactive: all assays above

CCCC#Cc1ccc2c(c1)O[C@@H](CN(C)C)[C@@H](C)CN([C@@H](C)CO)S2(=O)=O
inactive: all assays above

CO[C@H]1CN(C)C(=O)c2cc(NC(=O)Nc3cccc(F)c3)ccc2OC[C@H](C)N(C)C[C@H]1C
inactive: all assays above

COc1ccc(NC(=O)N(C)C[C@H]2OCCCC[C@H](C)Oc3ccc(NC(=O)C4CCCCC4)cc3C(=O)N([C@@H](C)CO)C[C@@H]2C)cc1
inactive: all assays above

Cc1ccc(OCC(=O)NCc2ccccc2)cc1
inactive: all assays above

Cc1noc(C)c1NC(=O)N(C)C[C@@H]1Oc2ccc(NC(=O)NC(C)C)cc2CC(=O)N([C@H](C)CO)C[C@H]1C
inactive: all assays above

Cc1noc(C)c1NC(=O)Nc1ccc2c(c1)C(=O)N([C@H](C)CO)C[C@H](C)[C@H](CN(C)CC1CCCCC1)O2
inactive: all assays above

COc1ccccc1-c1cnc2c(c1)C(=O)N([C@@H](C)CO)C[C@@H](C)[C@H](CN(C)C(=O)c1cccnc1)O2
inactive: all assays above

O=C(Nc1ccccc1)N[C@@H]1CC[C@@H](CCNC(=O)c2ccccc2F)O[C@H]1CO
inactive: all assays above

Cc1ccc(S(=O)(=O)N(CC(=O)NCCSC2CCCCC2)c2ccccc2F)cc1
inactive: all assays above

C[C@@H]1CN([C@@H](C)CO)C(=O)CCCn2nncc2CO[C@H]1CN(C)Cc1cccc(C(F)(F)F)c1
inactive: all assays above

O=C(Nc1cccc(F)c1)N[C@H]1CC[C@H](CCNS(=O)(=O)c2cccc(Cl)c2)O[C@@H]1CO
inactive: all assays above

CO[C@H]1CN(C)C(=O)c2cc(NC(=O)c3ccc4c(c3)OCO4)ccc2OC[C@@H](C)N(CC2CC2)C[C@H]1C
inactive: all assays above

CC(C)NC(=O)N(C)C[C@@H]1OCCCC[C@@H](C)Oc2ccc(NC(=O)c3ccccc3)cc2C(=O)N([C@H](C)CO)C[C@@H]1C
inactive: all assays above

CNC(=O)C[C@@H]1CC[C@@H]2[C@H](COC[C@@H](O)CN2C(=O)Nc2ccc3c(c2)OCO3)O1
inactive: all assays above

COCC(=O)N(C)C[C@@H]1Oc2ncc(C#CCC3CCCC3)cc2C(=O)N([C@@H](C)CO)C[C@H]1C
inactive: all assays above

CCCNC(=O)Nc1ccc2c(c1)C(=O)N(C)C[C@H](OC)[C@@H](C)CN(C(=O)CC)[C@@H](C)CO2
inactive: all assays above

C[C@H]1CN([C@@H](C)CO)C(=O)c2cc(-c3cncnc3)cnc2O[C@H]1CN(C)C(=O)c1ccccc1F
inactive: all assays above

C[C@@H]1CN([C@@H](C)CO)C(=O)c2cc(/C=C/c3ccccc3)cnc2O[C@@H]1CN(C)S(C)(=O)=O
inactive: all assays above

O=C([C@@H]1[C@@H](CO)[C@@H]2Cn3c(cccc3=O)[C@@H]2N1CCC(F)(F)F)N1CCCCC1
inactive: all assays above

COc1ccccc1-c1ccc([C@H]2[C@@H](C#N)N(C(=O)C3CC3)[C@@H]2CO)cc1
inactive: all assays above

O=C(NC1CCCCC1)N[C@@H]1CC[C@@H](CCNS(=O)(=O)c2ccc(Cl)cc2)O[C@H]1CO
inactive: all assays above

COCC(=O)NC[C@H]1N[C@H](CO)[C@@H]1c1ccc(C2=CCCC2)cc1
inactive: all assays above

CCC(=O)N1[C@H](CO)[C@H](c2ccccc2)[C@@H]1CN(CC)C(=O)c1cccc(F)c1
inactive: all assays above

C[C@@H]1CCCCO[C@H](CN(C)C(=O)c2ccncc2)[C@H](C)CN([C@H](C)CO)C(=O)c2cc(NC(=O)CCC(F)(F)F)ccc2O1
inactive: all assays above

COc1ccc(CN(C)C[C@@H]2Oc3ccc(NC(=O)C4CC4)cc3C(=O)N([C@H](C)CO)C[C@H]2C)cc1
inactive: all assays above

CCNC(=O)Nc1ccc2c(c1)C(=O)N(C)[C@@H]1CC[C@H](CC(=O)N[C@@H](C)c3ccccc3)O[C@@H]1CO2
inactive: all assays above

CCC(C(=O)Nc1c(C)cc(C)cc1C)N1CCCCCC1 (stereo not given)
inactive: all assays above

COc1ccc(CN(C)C[C@@H]2OCCCC[C@H](C)Oc3ccc(N(C)C)cc3C(=O)N([C@H](C)CO)C[C@@H]2C)cc1
inactive: all assays above

CC(C)NC(=O)N(C)C[C@H]1Oc2c(NC(=O)C3CCCCC3)cccc2C(=O)N([C@H](C)CO)C[C@H]1C
inactive: all assays above

O=C1CCC(C(=O)Nc2ccccc2)N1 (stereo not given)
inactive: all assays above

CNC(=O)C[C@@H]1CC[C@H]2[C@@H](COC[C@H](O)CN2C(=O)Nc2ccc3c(c2)OCO3)O1
inactive: all assays above

O=C(C[C@H]1C[C@@H]2c3cc(NC(=O)CC4CC4)ccc3O[C@@H]2[C@@H](CO)O1)NCc1cccc(F)c1
inactive: all assays above

Cc1cccc(C)c1NC(=O)C(C)N1CCCCC1 (stereo not given)
inactive: all assays above

— PubChem BioAssay
